# B1: unnamed (peptide)
# chain: NHSRSLFSLPGNQQS
# B2: unnamed (peptide)
# chain: NLKKRPPTAPQRKIS
# B3: unnamed (peptide)
# chain: RRTRLRPPTPLSQLL
# Key:
# Assay in all cases: SPOT peptide array binding signal intensity (averaged, normalized) (arbitrary units (background-subtracted, floor 0; scale differs between SH3 domains)); higher = stronger binding of the SH3 domain to the peptide
# AgAbp1 = target: AgAbp1
# Method: (§1)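 GST-tagged SH3 domains from S. cerevisiae (Sc), A. gossypii (Ag), C. albicans (Ca) and S. pombe (Sp) were incubated at 10 ug/ml overnight at 4 C on cellulose SPOT membranes carrying 292 synthetic 15-mer peptides mined from the S. cerevisiae proteome (cysteines replaced by serines). Binding was detected with anti-GST antibody, HRP secondary and chemiluminescence, quantified with Genespotter, and reported as normalized spot intensities averaged over biological replicates.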
# AgBbc1 = target: AgBbc1
# Method: as §1
# AgBem1-D1 = target: AgBem1-D1
# Method: as §1
# AgBzz1-D1 = target: AgBzz1-D1
# Method: as §1
# AgBzz1-D2 = target: AgBzz1-D2
# Method: as §1
# AgCyk3 = target: AgCyk3
# Method: as §1
# AgFus1 = target: AgFus1
# Method: as §1
# AgHof1 = target: AgHof1
# Method: as §1
# AgHse1 = target: AgHse1
# Method: as §1
# AgLsb1 = target: AgLsb1
# Method: as §1
# AgLsb4 = target: AgLsb4
# Method: as §1
# AgMyo5 = target: AgMyo5
# Method: as §1
# AgNbp2 = target: AgNbp2
# Method: as §1
# AgRvs167 = target: AgRvs167
# Method: as §1
# AgSho1 = target: AgSho1
# Method: as §1
# AgSla1-D1-D2 = target: AgSla1-D1-D2
# Method: as §1
# AgSla1-D3 = target: AgSla1-D3
# Method: as §1
# CaAbp1-D1 = target: CaAbp1-D1
# Method: as §1
# CaAbp1-D2 = target: CaAbp1-D2
# Method: as §1
# CaBbc1 = target: CaBbc1
# Method: as §1
# CaBem1-D1 = target: CaBem1-D1
# Method: as §1
# CaBzz1-D1 = target: CaBzz1-D1
# Method: as §1
# CaBzz1-D2 = target: CaBzz1-D2
# Method: as §1
# CaCyk3 = target: CaCyk3
# Method: as §1
# CaFus1 = target: CaFus1
# Method: as §1
# CaHof1 = target: CaHof1
# Method: as §1
# CaHse1 = target: CaHse1
# Method: as §1
# CaLsb1 = target: CaLsb1
# Method: as §1
# CaLsb4 = target: CaLsb4
# Method: as §1
# CaMyo5 = target: CaMyo5
# Method: as §1
# SpBzz1-D2 = target: SpBzz1-D2
# Method: as §1
# SpCyk3 = target: SpCyk3
# Method: as §1
# SpHof1 = target: SpHof1
# Method: as §1
# SpHof1-2 = target: SpHof1-2
# Method: as §1
# SpHof1-3 = target: SpHof1-3
# Method: as §1
# SpHse1 = target: SpHse1
# Method: as §1
# SpLsb1 = target: SpLsb1
# Method: as §1
# SpLsb4 = target: SpLsb4
# Method: as §1
# SpMyo1 = target: SpMyo1
# Method: as §1
# SpNbp2 = target: SpNbp2
# Method: as §1
# SpPex13 = target: SpPex13
# Method: as §1
# SpRvs167 = target: SpRvs167
# Method: as §1
# SpSla1-D1-D2 = target: SpSla1-D1-D2
# Method: as §1
# SpSla1-D3 = target: SpSla1-D3
# Method: as §1
# CaNbp2 = target: CaNbp2
# Method: as §1
# CaRvs167 = target: CaRvs167
# Method: as §1
# CaRvs167-3 = target: CaRvs167-3
# Method: as §1
# CaSho1 = target: CaSho1
# Method: as §1
# CaSla1-D1-D2 = target: CaSla1-D1-D2
# Method: as §1
# CaSla1-D3 = target: CaSla1-D3
# Method: as §1
# ScAbp1 = target: ScAbp1
# Method: as §1
# ScBbc1 = target: ScBbc1
# Method: as §1
# ScBem1-D1 = target: ScBem1-D1
# Method: as §1
# ScBzz1-D1 = target: ScBzz1-D1
# Method: as §1
# ScBzz1-D2 = target: ScBzz1-D2
# Method: as §1
# ScCyk3 = target: ScCyk3
# Method: as §1
# ScFus1 = target: ScFus1
# Method: as §1
# ScHof1 = target: ScHof1
# Method: as §1
# ScHse1 = target: ScHse1
# Method: as §1
# ScLsb1 = target: ScLsb1
# Method: as §1
# ScLsb2 = target: ScLsb2
# Method: as §1
# ScLsb3 = target: ScLsb3
# Method: as §1
# ScLsb4 = target: ScLsb4
# Method: as §1
# ScMyo3 = target: ScMyo3
# Method: as §1
# ScMyo5 = target: ScMyo5
# Method: as §1
# ScNbp2 = target: ScNbp2
# Method: as §1
# ScPex13 = target: ScPex13
# Method: as §1
# ScRvs167 = target: ScRvs167
# Method: as §1
# ScSho1 = target: ScSho1
# Method: as §1
# ScSla1-D1-D2 = target: ScSla1-D1-D2
# Method: as §1
# ScSla1-D3 = target: ScSla1-D3
# Method: as §1
# SpAbp1-D1 = target: SpAbp1-D1
# Method: as §1
# SpBbc1 = target: SpBbc1
# Method: as §1
# SpBzz1-D1 = target: SpBzz1-D1
# Method: as §1
binder,measurement,setting,value
B1,SPOT peptide array binding signal intensity,AgAbp1,31
same,SPOT peptide array binding signal intensity,AgBbc1,21.5
same,SPOT peptide array binding signal intensity,AgBem1-D1,96.5
same,SPOT peptide array binding signal intensity,AgBzz1-D1,38
same,SPOT peptide array binding signal intensity,AgBzz1-D2,20.5
same,SPOT peptide array binding signal intensity,AgCyk3,1
same,SPOT peptide array binding signal intensity,AgFus1,786
same,SPOT peptide array binding signal intensity,AgHof1,58.8
same,SPOT peptide array binding signal intensity,AgHse1,2350
same,SPOT peptide array binding signal intensity,AgLsb1,246
same,SPOT peptide array binding signal intensity,AgLsb4,45
same,SPOT peptide array binding signal intensity,AgMyo5,44.5
same,SPOT peptide array binding signal intensity,AgNbp2,44
same,SPOT peptide array binding signal intensity,AgRvs167,14
same,SPOT peptide array binding signal intensity,AgSho1,64
same,SPOT peptide array binding signal intensity,AgSla1-D1-D2,58.5
same,SPOT peptide array binding signal intensity,AgSla1-D3,13.5
same,SPOT peptide array binding signal intensity,CaAbp1-D1,266
same,SPOT peptide array binding signal intensity,CaAbp1-D2,430
same,SPOT peptide array binding signal intensity,CaBbc1,111
same,SPOT peptide array binding signal intensity,CaBem1-D1,27
same,SPOT peptide array binding signal intensity,CaBzz1-D1,5.5
same,SPOT peptide array binding signal intensity,CaBzz1-D2,31
same,SPOT peptide array binding signal intensity,CaCyk3,1.5
same,SPOT peptide array binding signal intensity,CaFus1,1930
same,SPOT peptide array binding signal intensity,CaHof1,0.25
same,SPOT peptide array binding signal intensity,CaHse1,296
same,SPOT peptide array binding signal intensity,CaLsb1,2
same,SPOT peptide array binding signal intensity,CaLsb4,≤ 0
same,SPOT peptide array binding signal intensity,CaMyo5,85.2
B2,SPOT peptide array binding signal intensity,SpBzz1-D2,8.5
same,SPOT peptide array binding signal intensity,SpCyk3,≤ 0
same,SPOT peptide array binding signal intensity,SpHof1,192
same,SPOT peptide array binding signal intensity,SpHof1-2,12.8
same,SPOT peptide array binding signal intensity,SpHof1-3,77.2
same,SPOT peptide array binding signal intensity,SpHse1,1160
same,SPOT peptide array binding signal intensity,SpLsb1,9
same,SPOT peptide array binding signal intensity,SpLsb4,2350
same,SPOT peptide array binding signal intensity,SpMyo1,10.2
same,SPOT peptide array binding signal intensity,SpNbp2,303
same,SPOT peptide array binding signal intensity,SpPex13,6
same,SPOT peptide array binding signal intensity,SpRvs167,539
same,SPOT peptide array binding signal intensity,SpSla1-D1-D2,13
same,SPOT peptide array binding signal intensity,SpSla1-D3,6
B3,SPOT peptide array binding signal intensity,AgAbp1,31.5
same,SPOT peptide array binding signal intensity,AgBbc1,145
same,SPOT peptide array binding signal intensity,AgBem1-D1,113
same,SPOT peptide array binding signal intensity,AgBzz1-D1,80.8
same,SPOT peptide array binding signal intensity,AgBzz1-D2,45.5
same,SPOT peptide array binding signal intensity,AgCyk3,1.5
same,SPOT peptide array binding signal intensity,AgFus1,1120
same,SPOT peptide array binding signal intensity,AgHof1,123
same,SPOT peptide array binding signal intensity,AgHse1,866
same,SPOT peptide array binding signal intensity,AgLsb1,154
same,SPOT peptide array binding signal intensity,AgLsb4,100
same,SPOT peptide array binding signal intensity,AgMyo5,1.75
same,SPOT peptide array binding signal intensity,AgNbp2,204
same,SPOT peptide array binding signal intensity,AgRvs167,15.2
same,SPOT peptide array binding signal intensity,AgSho1,64
same,SPOT peptide array binding signal intensity,AgSla1-D1-D2,93
same,SPOT peptide array binding signal intensity,AgSla1-D3,5
same,SPOT peptide array binding signal intensity,CaAbp1-D1,218
same,SPOT peptide array binding signal intensity,CaAbp1-D2,133
same,SPOT peptide array binding signal intensity,CaBbc1,333
same,SPOT peptide array binding signal intensity,CaBem1-D1,192
same,SPOT peptide array binding signal intensity,CaBzz1-D1,233
same,SPOT peptide array binding signal intensity,CaBzz1-D2,76.8
same,SPOT peptide array binding signal intensity,CaCyk3,88.5
same,SPOT peptide array binding signal intensity,CaFus1,1050
same,SPOT peptide array binding signal intensity,CaHof1,7.63e-06
same,SPOT peptide array binding signal intensity,CaHse1,60.6
same,SPOT peptide array binding signal intensity,CaLsb1,0.5
same,SPOT peptide array binding signal intensity,CaLsb4,307
same,SPOT peptide array binding signal intensity,CaMyo5,4
same,SPOT peptide array binding signal intensity,CaNbp2,512
same,SPOT peptide array binding signal intensity,CaRvs167,40.8
same,SPOT peptide array binding signal intensity,CaRvs167-3,16.5
same,SPOT peptide array binding signal intensity,CaSho1,526
same,SPOT peptide array binding signal intensity,CaSla1-D1-D2,574
same,SPOT peptide array binding signal intensity,CaSla1-D3,12.9
same,SPOT peptide array binding signal intensity,ScAbp1,70.5
same,SPOT peptide array binding signal intensity,ScBbc1,61.6
same,SPOT peptide array binding signal intensity,ScBem1-D1,111
same,SPOT peptide array binding signal intensity,ScBzz1-D1,42
same,SPOT peptide array binding signal intensity,ScBzz1-D2,26.2
same,SPOT peptide array binding signal intensity,ScCyk3,83.8
same,SPOT peptide array binding signal intensity,ScFus1,722
same,SPOT peptide array binding signal intensity,ScHof1,4.5
same,SPOT peptide array binding signal intensity,ScHse1,1120
same,SPOT peptide array binding signal intensity,ScLsb1,63
same,SPOT peptide array binding signal intensity,ScLsb2,5.5
same,SPOT peptide array binding signal intensity,ScLsb3,1130
same,SPOT peptide array binding signal intensity,ScLsb4,37.8
same,SPOT peptide array binding signal intensity,ScMyo3,≤ 0
same,SPOT peptide array binding signal intensity,ScMyo5,4.12
same,SPOT peptide array binding signal intensity,ScNbp2,727
same,SPOT peptide array binding signal intensity,ScPex13,16.2
same,SPOT peptide array binding signal intensity,ScRvs167,148
same,SPOT peptide array binding signal intensity,ScSho1,1180
same,SPOT peptide array binding signal intensity,ScSla1-D1-D2,2070
same,SPOT peptide array binding signal intensity,ScSla1-D3,3.38
same,SPOT peptide array binding signal intensity,SpAbp1-D1,20.5
same,SPOT peptide array binding signal intensity,SpBbc1,14.8
same,SPOT peptide array binding signal intensity,SpBzz1-D1,486
same,SPOT peptide array binding signal intensity,SpBzz1-D2,≤ 0
same,SPOT peptide array binding signal intensity,SpCyk3,4
same,SPOT peptide array binding signal intensity,SpHof1,406
same,SPOT peptide array binding signal intensity,SpHof1-2,61.6
same,SPOT peptide array binding signal intensity,SpHof1-3,610
same,SPOT peptide array binding signal intensity,SpHse1,460
same,SPOT peptide array binding signal intensity,SpLsb1,87.8
same,SPOT peptide array binding signal intensity,SpLsb4,615
same,SPOT peptide array binding signal intensity,SpMyo1,12.1
same,SPOT peptide array binding signal intensity,SpNbp2,184
same,SPOT peptide array binding signal intensity,SpPex13,12.8
same,SPOT peptide array binding signal intensity,SpRvs167,24.8
same,SPOT peptide array binding signal intensity,SpSla1-D1-D2,53
same,SPOT peptide array binding signal intensity,SpSla1-D3,8
